# Screening results: PubChem, National Center for Advancing Translational Sciences (NCATS)
# Shown are actives, neighbours in structure and some others; about 21% of the full set was active somewhere.
# Pf growth 48h – P. falciparum growth inhibition at 48 hours (one generation). Potency, µM (series often up to 28.7 µM), inactives show top-dose activity change, negative = inhibition, actives largely listed as inhibitors. P. falciparum luciferase growth in erythrocytes, 48 h. 5.9% of 310,000 active; also: potency is read from the fitted curve at half-maximal effect; % is scaled to controls: 0 for no effect and ±100 for the full control effect
#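 Here the parasites carry a stable luciferase gene and grow inside erythrocytes in Albumax-based RPMI medium with compound for one erythrocytic cycle. Activity is scored as loss of luminescent signal.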
# Shiga inhibitor – inhibitors of Shiga toxin in Vero cells | Vero cells, Shiga toxin protein synthesis inhibition reporter | inhibition, % at 38.7 µM | 9.2% of 290,000 active | AID 2315; in the data active = inhibition mostly above about 28%, no sharp cut-off; inactive = mostly below about 43%; also: 0% is about no effect
# NS1 function inh – influenza NS1 inhibition; 0.4% of 270,000 active; Potency, µM (top dose mostly 46.1 µM), inactives show at the top dose activity, positive = more growth; calls by dose curve; also: potency is read from the fitted curve at half-maximal effect; actives are rising curves; nearly all actives have a fitted effect of over 50% in size
#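 Recovery from NS1-induced slow growth read by OD600 in budding yeast switched to galactose assay medium (pH 6.0, -URA) at 1:100 dilution. Compound 23 nl per well; the matching strain lacking NS1 serves as control.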
# Pf growth 96h – P. falciparum growth inhibition at 96 hour, primary screen for plastid delayed-death inhibitors. Potency, µM (series often up to 28.7 µM), for the others: at the top dose activity change, negative = inhibition, hits mostly inhibitors. P. falciparum luciferase reporter growth, 96 h. 6.9% of 320,000 active; also: potency is read from the fitted curve at half-maximal effect; % is scaled to controls: 0 for no effect and ±100 for the full control effect
#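 Delayed-death screen, second-generation endpoint: infected erythrocytes, 2% hematocrit, 0.05% parasitemia final; 96 hours at 37 C, 5% CO2; luciferase detection reagent; luminescence decrease equals reduced growth.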
# Sm TGR inh – blocks Schistosoma mansoni thioredoxin glutathione reductase; Q962Y6; purified TGR, DTNB reduction, TNB absorbance 405 nm; Potency, µM (series often up to 114 µM), without a hit: top-dose activity change, negative = inhibition, most hits filed as inhibitors; 3% of 360,000 active; also: potency is read from the fitted curve at half-maximal effect; % is scaled to controls: 0 for no effect and ±100 for the full control effect; nearly all actives have a fitted effect of over 60% in size
#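 TGR 20 nM + NADPH 100 uM (dispensed conc.), cpd preinc 15 min RT; start with NADPH (500 uM addition) then DTNB (15 mM addition). Kinetic TNB absorbance, 405 nm filter. Four-parameter Hill fit across titration.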
# Cycloheximide cs – counter-screen hit for Shiga toxin inhibitors, cycloheximide. max response, %. 12% of 300,000 active. cell reporter, cycloheximide protein synthesis inhibition counterscreen. AID 2314; in the data active = max response mostly above about 13%, no sharp cut-off; inactive = mostly below about 14%; also: read at 38.3 µM for the half of the compounds with a filed dose; 0% is about no effect
# Numbers without * were called inactive; i = inactive; ? = inconclusive; / = not tested or not shown; [ ] = dose if it differs, or a comment. Unless noted, calls follow the shape of the dose curve; as a rule, active = well fitted curve in the direction sought with a large enough effect; inconclusive = small, poorly fitted or top-dose-only effect, or another doubt; inactive = no such curve, though single readings can be large; an effect the other way counts as inactive or inconclusive.
SMILES,Pf growth 48h,Shiga inhibitor,NS1 function inh,Pf growth 96h,Sm TGR inh,Cycloheximide cs
O=C(CC1C(=O)NCCN1C/C=C/c1ccccc1)NCCc1ccncc1 (configuration not stated),-9.6%,-0.9,-1.1%,26.6%,-12.5%,-1.7
Cc1ccn2cc(CNC(=O)c3ccc(Br)o3)nc2c1,/,-5.6,-9.2%,?,6.9%,-3.9
Oc1ccc(N=Nc2nc(-c3ccccc3)c(-c3ccccc3)[nH]2)cc1,?,9.3,24.7%,?,5.1%,-3.8
CCc1cc(C(=O)NNC(=S)Nc2ccccc2C)cs1,124.6%,96.3*,13.8%,39.7%,-7.8%,38.5*
CC1=NN(C(N)=S)C(=O)C1N=Nc1cccc(Cl)c1 (configuration not stated),/,78.9*,-49.5%,23.6%,?,44.0*
CCc1cc(C(=O)Nc2cc(Cl)ccc2N2CCN(C)CC2)sc1C,-16.3%,/,/,-2.6%,-16.5%,/
COc1cccc(C(=O)Nc2nnc(Cc3ccc(OC)c(OC)c3)s2)c1,11.7µM*,4.0,-5.1%,0.3%,5.5%,3.1
COC(=O)c1cc(C(=O)c2cc(Br)ccc2O)coc1=N,-0.7%,-4.5,/,-34.7%,2.6%,8.0
Cc1cnc2cc(Cl)c(Cl)cc2n1,-15.3%,-2.9,12.5%,?,-1.8%,-3.7
COc1ccccc1N1CCN(C2CCCN(C(=O)CCc3cnn(C)c3)C2)CC1 (configuration not stated),-1.8%,-6.9,4.9%,-0.6%,4.0%,-2.6
Cc1ccc(NC(=O)c2c(NC(=O)C(F)(F)F)sc3c2CCCCC3)cc1,/,/,/,/,-5.8%,/
COc1ccccc1-n1c(SC(C)C(=O)NCC2CCCO2)nc2cc(Cl)ccc2c1=O (configuration not stated),13.1µM*,/,/,?,4.6%,/
CCCCOc1ccc(S(=O)(=O)Nc2ccc(-c3ccc(N4CCC(C)CC4)nn3)cc2)cc1,/,/,/,/,-0.8%,/
CCOC(=O)C1=C(c2ccccc2)NC(N)=NC1c1ccc(OCc2ccc(Cl)cc2)c(OC)c1 (configuration not stated),1.47µM*,29.5*,5.0%,1.65µM*,4.5%,10.8
CC(C)N(CCNC(=O)C1CCCN(c2ncnc3c2nc2n3CCCCC2)C1)Cc1ccccc1 (configuration not stated),?,-10.6,-7.9%,-15.7%,-0.2%,-2.1
Cn1c(SCc2ccccc2[N+](=O)[O-])nnc1-c1cccnc1,61.9%,51.4*,/,?,0.1%,23.5*
O=C(CSCCN1C(=O)c2ccccc2C1=O)Nc1ccc2ccccc2c1,?,7.6,-3.5%,42.1%,3.3%,6.4
O=C(NCCCN1CCCC1=O)c1ccc2c(c1)OCO2,44.6%,59.0*,-2.3%,?,5.2%,15.0*
COc1ccccc1C(=O)OCC(=O)Nc1cc(S(=O)(=O)N2CCOCC2)ccc1N1CCCC1,0.0%,-22.0,-7.7%,2.1%,-4.5%,-2.2
COc1ccc(C)cc1S(=O)(=O)N(CC(=O)NC1CCCC1)c1ccc(F)cc1,41.4%,-3.1,-0.8%,9.28µM*,-22.6%,-0.5
CC(C)(C)Nc1nc(Cl)nc(NC2CCCCC2)n1,-18.7%,2.3,21.8%,13.1µM*,-0.8%,5.7
Cc1cc(C)c2c(=O)n(CC(=O)N3CCC(N4CCCCC4)CC3)sc2n1,/,-18.9,3.6%,?,-27.7%,-7.5
COc1ccc(C(OCC(O)CNC(C)c2ccccc2)c2ccc(OC)cc2)cc1 (configuration not stated),10.4µM*,7.0,-1.3%,?,-8.7%,-3.8
COc1ccc(OC)c(S(=O)(=O)Nc2ccc(CC(=O)O)cc2)c1,4.9%,-9.5,2.6%,13.1µM*,-3.3%,-0.6
O=C(NCCCN1CCCC1=O)c1ccc(Cl)c(S(=O)(=O)N2CCCCC2)c1,8.28µM*,/,/,5.22µM*,-8.4%,/
CN1CCc2c(sc(N)c2C(=O)c2ccc(Cl)cc2)C1,?,7.9,-1.8%,4.65µM*,-25.5%,6.5
CC(C)(C)C(=O)Cn1ncc(N2CCCC2)c(Br)c1=O,124.9%,138.0*,2.8%,275.8%,-1.3%,36.3*
O=C(CCc1ccccc1)NCc1ccc2c(c1)CCN2C(=O)c1ccc(Cl)cc1,/,/,/,/,9.1%,/
CCCCN(c1ccccc1)c1ncnc2c1cnn2-c1ccc(Cl)cc1,/,/,/,/,3.2%,/
COc1cc(OC)cc(C(=O)NC(=S)Nc2cc3oc4ccccc4c3cc2OC)c1,7.0%,-10.7,-0.3%,34.1%,?,-2.4
